Screening results: PubChem, National Center for Advancing Translational Sciences (NCATS)
The list is not random: actives were taken first. Their share in the collection is about 12%.
AmpC detergent – blocks E. coli AmpC beta-lactamase in detergent assay | AmpC hydrolysis of nitrocefin, absorbance 480 nm, 0.01% Triton | Potency, µM (top dose mostly 114 µM), actives largely listed as inhibitors | actives 0.041% (n = 370,000) | AID 485294; also: nearly all actives have a fitted effect of over 25% in size
Target sequence (P00811 whole entry, looked up): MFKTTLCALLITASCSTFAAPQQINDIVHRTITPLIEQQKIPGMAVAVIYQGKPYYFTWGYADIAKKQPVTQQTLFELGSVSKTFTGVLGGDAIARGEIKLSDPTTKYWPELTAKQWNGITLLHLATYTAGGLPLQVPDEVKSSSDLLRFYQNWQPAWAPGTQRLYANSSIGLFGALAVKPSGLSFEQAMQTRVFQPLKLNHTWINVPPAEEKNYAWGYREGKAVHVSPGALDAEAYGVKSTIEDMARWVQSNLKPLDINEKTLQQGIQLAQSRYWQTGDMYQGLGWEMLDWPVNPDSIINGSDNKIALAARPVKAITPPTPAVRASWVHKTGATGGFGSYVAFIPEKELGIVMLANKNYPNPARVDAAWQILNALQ
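20 mM phosphate pH 7.0 + 0.01% (detergent screen) or 0.0001% Triton X-100; 5.3 nM AmpC reagent; cpd preinc 15 min RT; nitrocefin (800 uM stock) to start; A480 q20 s × 4 min; Activity was normalised to no-enzyme and no-compound control wells.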
SARS PLP yeast – inhibitors of SARS-CoV papain-like protease in yeast; S. cerevisiae expressing SARS-CoV PLpro, growth rescue; Potency, µM (top dose mostly 32.9 µM), usual class: activators; actives 0.19% (n = 330,000); calls by dose curve; also: nearly all actives have a fitted effect of over 55% in size
Sm TGR block – S. mansoni TGR enzyme inhibition | Q962Y6 | AID 485364 | purified TGR, DTNB reduction, TNB absorbance 405 nm | actives 3% (n = 360,000) | Potency, µM (doses to about 114 µM), hits mostly inhibitors; also: nearly all actives have a fitted effect of over 60% in size
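TGR 20 nM + NADPH 100 uM (dispensed conc.), cpd preinc 15 min RT; start with NADPH (500 uM addition) then DTNB (15 mM addition). Kinetic TNB absorbance, 405 nm filter. Four-parameter Hill fit across titration.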
Pf growth 96h – inhibits malaria parasite growth, 96 h. P. falciparum luciferase reporter growth, 96 h. Potency, µM (doses to about 28.7 µM), usual class: inhibitors. actives 6.9% (n = 320,000)
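Two-generation exposure (96 h) targets delayed-death phenotype. Reporter parasites carrying integrated firefly luciferase, in red cells at 2% hematocrit and 0.05% parasitemia final, kept at 37 C, 5% CO2; luminescence loss indicates inhibition.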
Pf growth 48h – P. falciparum growth inhibition at 48 hours (one generation) | P. falciparum luciferase growth in erythrocytes, 48 h | Potency, µM (series often up to 28.7 µM), most hits filed as inhibitors | actives 5.9% (n = 310,000) | AID 504832
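Firefly luciferase activity from engineered P. falciparum reports growth; inhibitors lower the luminescent signal. Cultures contained 2% hematocrit erythrocytes at 0.1% final parasitemia.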
AmpC no deterg – blocks E. coli AmpC beta-lactamase in detergent-free assay | P00811 | AmpC nitrocefin hydrolysis, absorbance 480 nm, 0.0001% Triton | Potency, µM (series often up to 57.1 µM), hits mostly inhibitors | actives 0.52% (n = 330,000) | AID 485341; also: nearly all actives have a fitted effect of over 20% in size
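AmpC (5.3 nM in the dispensed reagent) in 20 mM phosphate pH 7.0 with 0.01% (detergent screen) or 0.0001% Triton X-100 was preincubated with compounds for 15 min at room temperature. Nitrocefin was then added from an 800 uM solution, and hydrolysis was followed at 480 nm.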
Large screens that a line does not name were inactive. Unless noted, calls follow the shape of the dose curve; as a rule, active = well fitted curve in the direction sought with a large enough effect; inconclusive = small, poorly fitted or top-dose-only effect, or another doubt; inactive = no such curve, though single readings can be large; an effect the other way counts as inactive or inconclusive.

Cc1ccc(NC(=O)/C=N/OCC(=O)NCc2ccccc2Cl)cc1	none
O=C(COc1ncnc2sccc12)NC1CCS(=O)(=O)C1 (configuration not stated)	none
Cc1c(NC(=O)C(C)Oc2cccc(F)c2)c(=O)n(-c2ccccc2)n1C (configuration not stated)	none (no result: AmpC detergent, Sm TGR block, Pf growth 96h, Pf growth 48h)
N=c1c2c(n(Cc3ccc(Cl)cc3Cl)c3c1CCC3)CCCC2	Pf growth 48h 0.19µM (no result: Pf growth 96h)
Cc1cc(C)cc(NC(=O)CSCc2cc(=O)c3cc(Cl)ccc3[nH]2)c1	none (no result: SARS PLP yeast, Pf growth 96h, Pf growth 48h, AmpC no deterg)
CC(=O)N1CCc2cc(S(=O)(=O)NC(Cc3ccccc3)C(=O)Nc3ccc(C)cc3C)ccc21 (configuration not stated)	none (no result: SARS PLP yeast, Pf growth 96h, Pf growth 48h, AmpC no deterg)
O=C(CNS(=O)(=O)c1cccs1)NCCc1ccc(Cl)cc1	Pf growth 96h 13µM
Cn1nc(C(=O)Nc2cccc(S(=O)(=O)N3CCCCC3)c2)c2ccccc2c1=O	Pf growth 96h 9.3µM, Pf growth 48h inconclusive
CCN(CC)CCNC(=O)CCc1c(C)nc2c(c(C)nn2-c2ccc(C)cc2)c1C	Pf growth 96h inconclusive, Pf growth 48h inconclusive
CC(C)CCOc1ccc(/C=N/N2C(=O)CSC2=S)cc1	none
COc1ccc(CCNC(=O)CN2C(=O)COc3ccc(S(=O)(=O)N4CCCC4)cc32)c(OC)c1	Pf growth 96h 9.28µM
Cc1cc(-c2c(C)[nH]n(-c3ccccc3)c2=O)n[nH]1	Pf growth 96h inconclusive (no result: Sm TGR block)
O=C1[C@H]2[C@H](ON3CCCC[C@H]23)C(=O)N1c1ccc(Cl)cc1	none
COC(=O)/C=C1\NCCNC1=O	none
CC1=C(C(=O)Nc2ccccc2C)C(c2cccs2)n2nc(SCc3ccccc3)nc2N1 (configuration not stated)	none (no result: SARS PLP yeast, Pf growth 96h, Pf growth 48h, AmpC no deterg)
S=C(c1ccc(-c2ccc(Br)cc2)o1)N1CCOCC1	none
COc1cc(CNCCc2ccc(S(N)(=O)=O)cc2)ccc1OCC(=O)NC(C)(C)C	Pf growth 96h 13µM
COc1cc(OC)cc(C(=O)NNC(=O)c2ccccn2)c1	AmpC detergent inconclusive, Pf growth 96h inconclusive, Pf growth 48h 9.28µM
COc1ccc(CNS(=O)(=O)c2ccc(-c3cc(C(F)(F)F)on3)s2)cc1OC	none (no result: SARS PLP yeast, Pf growth 96h, Pf growth 48h, AmpC no deterg)
CCOc1ccc(CCNC(=O)CS(=O)Cc2nc(-c3ccc(C)cc3)oc2C)cc1OCC (configuration not stated)	none
Cc1ccc2[nH]c(C(=O)N/N=C/c3ccccc3O)c(C)c2c1	Pf growth 96h 4.65µM, Pf growth 48h 2.33µM
CCCOc1ccc(C(=O)NNC(=S)NC(=O)c2cccs2)cc1	Pf growth 96h inconclusive, Pf growth 48h inconclusive
COc1ccccc1CNCc1cc(Br)ccc1OC	Pf growth 96h inconclusive, Pf growth 48h 12µM
C/C(=N\OCc1nc2ccccc2c(=O)n1/N=C/c1cc([N+](=O)[O-])ccc1O)c1ccccc1	SARS PLP yeast inconclusive, Sm TGR block 35µM, Pf growth 96h inconclusive, Pf growth 48h inconclusive
Nc1c(C(=O)NCc2ccco2)c2nc3ccccc3nc2n1Cc1ccc(F)cc1	Sm TGR block 11.2µM, Pf growth 96h inconclusive, Pf growth 48h 1.85µM
Cc1ccc(N2CC(O)Cn3c2nc2c3c(=O)[nH]c(=O)n2C)cc1 (configuration not stated)	Pf growth 96h inconclusive
O=C(CSc1nc(-c2ccc(F)cc2)nc2c1Cc1ccccc1O2)Nc1ccc(C(=O)O)cc1	AmpC detergent 63µM, Pf growth 48h inconclusive
O=C(COC(=O)Cc1ccc(Br)cc1)NCc1ccc2c(c1)OCO2	none
Cc1oc(-c2ccc(C(=O)NCc3ccc(N(C)C)cc3)cc2)nc1COc1ccccc1	none (no result: SARS PLP yeast, Pf growth 96h, Pf growth 48h, AmpC no deterg)
NCCC(O)(P(=O)(O)O)P(=O)(O)O	none (no result: AmpC detergent, SARS PLP yeast, Sm TGR block, AmpC no deterg)
Clc1ccc(CSc2nnc(/C=C/c3ccccc3)o2)cc1	Pf growth 48h inconclusive, AmpC no deterg 0.16µM
COc1cc(/C=N/Nc2nc(Nc3ccccc3)nc(N3CCCCC3)n2)ccc1OCC(=O)O	Pf growth 96h inconclusive
CC(=O)N1CCN(C(=O)CCc2nnc(CCCCc3ccccc3)o2)CC1	Sm TGR block 45µM, Pf growth 96h 12µM
COc1cccc(-c2nc(S(=O)(=O)c3ccc(C)cc3)c(N3CCCCC3)o2)c1	none (no result: SARS PLP yeast, Pf growth 96h, Pf growth 48h, AmpC no deterg)
Cc1ccc(C(=O)N2CC(=O)Nc3ccc(F)cc3C2c2ccccc2)cc1 (configuration not stated)	Pf growth 96h inconclusive, Pf growth 48h inconclusive
Cc1ccc(Nc2cc(C)c(C#N)c3nc4ccccc4n23)cc1Cl	none (no result: SARS PLP yeast, Pf growth 96h, Pf growth 48h, AmpC no deterg)
O=C1ON=C(c2ccccc2)/C1=C/c1ccc(-c2ccccc2[N+](=O)[O-])o1	AmpC detergent inconclusive, Sm TGR block 11µM, Pf growth 96h 8.3µM, Pf growth 48h inconclusive
CCCCCCNc1nc(OC)nc(N2CC3CC(C2)c2cccc(=O)n2C3)n1 (configuration not stated)	Pf growth 48h 8.3µM
Cc1nc2ccccc2c2oc(C(=O)NCCN3CCCCC3C)cc12 (configuration not stated)	AmpC detergent inconclusive, SARS PLP yeast inconclusive, Pf growth 96h inconclusive, Pf growth 48h inconclusive
CCCCNC(=O)C(c1ccc(OCC(=O)OC)c(C(=O)OC)c1)N(CCOC)C(=O)CCCCCN1C(=O)NC(c2ccc(-c3ccccc3)cc2)C(C(=O)OCc2ccccc2)=C1C (configuration not stated)	Pf growth 96h 1.7µM, Pf growth 48h 1.2µM
O=[N+]([O-])c1cc([N+](=O)[O-])c2cc3ccccc3nc2c1	Sm TGR block 3.5µM, Pf growth 48h inconclusive
CCN1C(=NCc2ccc(OC)cc2)N[C@@H](c2ccccc2)[C@H](C(=O)OC)[C@H]1C	AmpC detergent inconclusive, Pf growth 96h inconclusive
Cc1ccc(C2=NOC(=O)/C2=C\C=C\c2ccccc2)cc1	Sm TGR block inconclusive, Pf growth 96h 2.9µM, AmpC no deterg 32µM
CC(C)(C)c1cc(CCC(=O)NCCc2ccccn2)cc(C(C)(C)C)c1O	Pf growth 96h 12µM, Pf growth 48h inconclusive
CCOP(=O)(OCC)/C(C#N)=C/c1ccc([N+](=O)[O-])cc1	none
O=C(Nc1ccccc1-c1nnc(SCc2ccccc2)o1)c1ccccc1	Pf growth 96h inconclusive, Pf growth 48h inconclusive
CCOc1ccc(C(=O)NC(=S)N(Cc2ccccc2)Cc2ccccc2)cc1	Pf growth 96h 2.62µM, Pf growth 48h inconclusive, AmpC no deterg inconclusive
C[C@]12CCC3C(CCC4=C(Cl)C(=O)CC[C@@]43C)C1CCC2O (some centres not stated)	Pf growth 96h 11µM, Pf growth 48h inconclusive (no result: AmpC detergent, SARS PLP yeast, Sm TGR block, AmpC no deterg)
COc1ccc(NC(=O)CSc2nc3c(c(=O)n2-c2ccccc2OC)SCC3)cc1	Pf growth 48h inconclusive, AmpC no deterg 35µM
COCCNC(=O)c1cccc(OC2CCN(Cc3ccc(C(=O)OC)cc3)CC2)c1	Pf growth 96h inconclusive, Pf growth 48h inconclusive
CCCC(=O)NC(Oc1ccc(Cl)cc1Cl)C(Cl)(Cl)Cl (configuration not stated)	Sm TGR block 32µM
CCCCCn1c(=S)[nH]c2ncccc2c1=O	AmpC detergent inconclusive, Pf growth 96h 9.3µM
CCn1ncc(CN2CCN(Cc3cccc(OC)c3)C(CCO)C2)c1C (configuration not stated)	Pf growth 96h 7.4µM
